Reference: PubChem BioAssay (EPA / NIEHS)
The source made the active and inactive calls. Rule for the calls: active = hit-call score of the fitted dose curve at least 0.9, where 1 is the maximum; inactive = score below 0.9.

Each compound was assayed on Cytochrome P450 (CYP24A1_1), CYP24A1 (gene 1591) (assay: LTEA_HepaRG_CYP24A1_1: Life Technologies and Expression Analysis (LTEA) Assay for Cytochrome P450 (CYP24A1_1) using HepaRG (AID 2283671)). Settings: mRNA level, 48 h; actives raise or lower the signal.
Method: LTEA_HepaRG is a cell based, multiplexed-readout assay that uses HepaRG, a human liver cell line, with measurements taken at 48 hours after chemical dosing on a 96-well plate.LTEA_HepaRG_CYP24A1_1 is one of 102 assay component(s) measured in the LTEA HepaRG cell culture assay. It is a marker of NR mediated metabolism.Data from the assay component LTEA_HepaRG_CYP24A1_1 was analyzed into 1 endpoint. This assay endpoint, LTEA_HepaRG_CYP24A1_1, was analyzed with bidirectional fitting relative to DMSO as the negative control and baseline of activity. Using a type of inducible reporter, measures of mRNA induction for gain or loss-of-signal activity can be used to understand regulation of transcription factor activity. To generalize the intended target to other relatable targets, this assay endpoint is annotated to the cyp intended target family, where the subfamily is xenobiotic metabolism.
A total of 1060 chemcials from the ToxCast library were tested in eight-point concentration-response experiments. Cell culture and cytotoxicity assays were conducted at Thermo Fisher Scientific's Custom Services facility (Madison, WI). A single lot of human HepaRG cells (Thermo Fisher Scientific, Frederick, MD) was used for the cell culture experiments. 96-well format collagen type I coated plates of human HepaRG cells were prepared using established methods. Briefly, cryopreserved HepaRG cells were thawed, plated at a density of approximately 100,000 cells/well in HepaRG Thaw, Plate, and General Purpose media (HPRG770, Thermo Fisher Scientific), and incubated for 48 hours. 0.5% DMSO was selected as vehicle control to balance the requisite need of DMSO in HepaRG cultures to maintain differentiation (for example, baseline metabolism, proportions of hepatocytes vs. cholangiocytes), while enabling further hepatic receptor pathway activation (for example, PXR and CAR) in response to chemical exposure. 48 hours after plating, the culture medium was replaced with HepaRG Serum-Free Incudtion Media. Cells were exposed to each test chemical in duplicate and maintained in CO2 incubators for another 48 hours. Chemical plates were thawed to room temperature and 200x concentrations of treatment groups were prepared. 8-point conentration-reponse curves were made with the highest exposure at 100 uM, followed by half-log dilutions, all in 0.5% DMSO. Each test plate contained variouse controls, induction positive controls (1mM phenobarbital), cytotoxicity positive controls ([…] aflatoxin B1), vehicle controls (0.5% DMSO), and total lysis controls (0.5% DMSO). Cell morphology images were taken using an Essen IncuCyte FLR automated microscope, with six 96-well plates imaged in about 24 minutes. Images were captured and exported and JPEG files. Spent culture media was transfered to black-well plates for the LDH assay, and remaining media was sorted at -80 C for later use. Cells were treated with RLT buffer and frozen until shipped for gene expression analysis. Total RNA was isolated from the cell suspension in 75 uL of Buffer RLT (Qiagen, Germantown, MD 20874) by Quintiles/Expression Analysis (Durham, NC) using a custom isolation procedure. Total RNA from each plate well was transferred to a preamplification plate. Fluidigm's 96.96 Dynamic ArrayTM (Fluidigm, Amsterdam, the Netherlands) technology was used for gene expression analyses by quantitative reverse transcription polymerase chain reaction (qRT-PCR, performed by Quintiles/Expression Analysis, Durham, NC)89. Standard TaqManTM Assays (Applied Biosystems/ThermoFisher Scientific, Foster City, CA) were used to assess the expression of 93 genes selected based on their selectivity and sensitivity to important hepatic receptors known to be modulated by environmental chemicals; importance in human hepatocyte functionality; and hepatotoxicity. […]

SMILES | outcome
CCCCN(CC)c1c([N+](=O)[O-])cc(C(F)(F)F)cc1[N+](=O)[O-] | inactive
CC(COc1ccc(Oc2ccccc2)cc1)Oc1ccccn1 (stereo not given) | inactive
CC1(C(=O)Nc2ccc(O)c(Cl)c2Cl)CCCCC1 | inactive
CNC(=O)Oc1cccc2c1OC(C)(C)O2 | inactive
CCOP(=S)(Oc1cnc(C(C)(C)C)nc1)OC(C)C (stereo not given) | inactive
CCOP(=S)(OCC)Oc1ccc2c(C)c(Cl)c(=O)oc2c1 | inactive
CSc1nc(NC(C)C)nc(NC(C)C)n1 | inactive
CCOC(=O)CC(SP(=O)(OC)OC)C(=O)OCC (stereo not given) | inactive
CC[C@H](C)[C@H]1O[C@]2(C=C[C@@H]1C)C[C@@H]1C[C@@H](C/C=C(\C)[C@@H](O[C@H]3C[C@H](OC)[C@@H](O[C@H]4C[C@H](OC)[C@@H](NC)[C@H](C)O4)[C@H](C)O3)[C@@H](C)/C=C/C=C3\CO[C@@H]4[C@H](O)C(C)=C[C@@H](C(=O)O1)[C@]34O)O2 | inactive
CCc1cccc(CC)c1N(COC)C(=O)CCl | inactive
